Only some compounds are listed: those with a hit (about 2.3% of all), similar ones and a draw of the others.
Pol kappa inh = blocks human DNA polymerase kappa activity; Q9UBT6; purified Pol kappa, fluorescent DNA synthesis assay, 10 min; Potency, µM (top dose mostly 107 µM), without a hit: at the top dose activity, negative = inhibition, most hits filed as inhibitors; hit rate 0.53% among 400,000; AID 588579; further: on the % scale 0 is the no-effect control and ±100 the full control effect
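Fluorescent qHTS in 1536-well format: enzyme (10 nM) and compound sat 15 min at room temperature before 50 nM substrate (final) was added. Signal taken at 0 and 10 min; no-enzyme buffer wells were negative controls.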
WRN helicase inh-1 = WRN helicase (human) inhibition. Potency, µM (doses to about 114 µM), without a hit: at the top dose activity change, negative = inhibition, hits mostly inhibitors. AID 651768. WRN helicase unwinding, fluorescent forked duplex, kinetic. hit rate 0.46% among 360,000; further: on the % scale 0 is the no-effect control and ±100 the full control effect; nearly all actives have a fitted effect of over 55% in size
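Fluorescence dequenching readout, ex 525 nm/em 598 nm, kinetic mode: forked duplex DNA (100 nM final) with adjacent fluorophore and quencher unwound by WRN (20 nM final) with 2 mM ATP. Compound preincubation 15 min, room temperature.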
Pol eta inh = DNA polymerase eta (human) inhibition; hit rate 1.2% among 390,000; recombinant Pol eta, fluorescent DNA replication assay; AID 588591; Potency, µM (series often up to 114 µM), for the others: top-dose activity change, negative = inhibition, most hits filed as inhibitors; Q9Y253; further: on the % scale 0 is the no-effect control and ±100 the full control effect
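Pol eta at 10 nM preincubated with compounds 15 min at room temperature; reaction started with fluorescent substrate (50 nM final) and read kinetically at 0 and 10 min.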
POLB inh = inhibitors of human DNA polymerase beta; Pol beta primer extension/strand displacement, fluorescence kinetic; hit rate 1.3% among 340,000; P06746; Potency, µM (doses to about 114 µM), for inactives: at the top dose activity change, negative = inhibition, actives largely listed as inhibitors; further: on the % scale 0 is the no-effect control and ±100 the full control effect
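Pol beta (10 nM) and compounds were preincubated 15 min at room temperature, then 50 nM substrate (final) started primer extension/strand displacement. Reads were taken at 0 and 10 min; concentration-response data were fitted to a four-parameter Hill equation.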
POLI inh = blocks human DNA polymerase iota activity; Q9UNA4; Pol iota fluorescent replication assay, 10 min; Potency, µM (top dose mostly 115 µM), for the others: at the highest dose activity, negative = inhibition, hits mostly inhibitors; hit rate 1% among 390,000
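Pol iota at 10 nM preincubated 15 min with compounds at room temperature; reaction started with fluorescent substrate, 50 nM final. Fluorescence read kinetically at 0 and 10 min; buffer-only wells as negative control.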
WRN helicase inh-2 = WRN helicase inhibition, cherry-pick retest; shares compounds with WRN helicase inh-1; WRN helicase DNA unwinding, fluorescence kinetic; Potency, µM (top dose mostly 57.1 µM), for inactives: at the highest dose activity, negative = inhibition, actives largely listed as inhibitors; hit rate 63% among 610; further: nearly all actives have a fitted effect of over 65% in size
TO DNA binding = counter-screen for WRN helicase inhibitors: DNA binding; thiazole orange DNA binding displacement, fluorescence; AID 720499; shares compounds with WRN helicase inh-1; hit rate 10% among 610; Potency, µM (titrated, usually from 57.1 µM), without a hit: at the highest dose activity change, negative = inhibition, actives largely listed as inhibitors;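 further: drop in dye fluorescence marks compound binding to DNA; on the % scale 0 is the no-effect control and ±100 the full control effect; nearly all actives have a fitted effect of over 60% in size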
BLM helicase inh = counter-screen for WRN helicase inhibitors: human BLM helicase inhibition. shares compounds with WRN helicase inh-1. Potency, µM (series often up to 57.1 µM), without a hit: at the highest dose activity change, negative = inhibition, hits mostly inhibitors. hit rate 60% among 610. Recombinant BLM helicase DNA unwinding, red fluorescence. AID 720503; further: nearly all actives have a fitted effect of over 60% in size
Starred values were filed as active, the others as inactive; u = inconclusive; x = not tested or not shown; [ ] = another dose, or the depositor's remark. The call rests on the fitted dose curve; in most records, active means well fitted curve in the direction sought with a large enough effect; inconclusive means small, poorly fitted or top-dose-only effect, or another doubt; inactive means no such curve, though single readings can be large; an effect the other way counts as inactive or inconclusive. Potency means the concentration at half of the fitted maximal effect.

SMILES	Pol kappa inh	WRN helicase inh-1	Pol eta inh	POLB inh	POLI inh	WRN helicase inh-2	TO DNA binding	BLM helicase inh
COC1C(C)OC(OC2CC(C)(O)Cc3cc4c(c(O)c32)C(=O)c2c(O)cc3c(c2C4=O)OC2OC3(C)C(O)C(N(C)C)C2O)C(OC)C1(C)OC (stereo unspecified)	25.1µM*	15.8µM*	u	x	u	2.15µM*	445.6%	u
COc1cc(OC)c(OC)cc1/C=C1/C(=O)NC(=O)N(Cc2ccccc2)C1=O	-21.1%	79.4µM*	13.1%	-19.1%	u	u	-7.3%	u
O=C1NC(=O)C(=Cc2ccccc2OCCOc2ccc([N+](=O)[O-])cc2)C(=O)N1	-4.8%	35.5µM*	u	21.2%	u	u	-16.3%	u
COc1ccc(NC(=O)CSc2oc(-c3cccs3)nc2S(=O)(=O)c2ccccc2)c(OC)c1	-22.4%	x	-12.7%	3.9%	u	x	x	x
CN(C)c1ccc(/C=C/c2cc[n+](C)c3ccccc23)cc1	u	35.5µM*	u	u	79.4µM*	17.1µM*	15.2µM*	21.5µM*
CC(=O)NCC(N)C(=O)c1ccc(C)cc1 (stereo unspecified)	0.6%	x	x	x	-11.1%	x	x	x
Cc1ccccc1-c1cncnc1NCCc1cnc[nH]1	-0.1%[60.1 µM]	x	x	x	x	x	x	x
CC(=O)N1CCN(c2ccc(OCC3CO[C@@](Cn4ccnc4)(c4ccc(Cl)cc4Cl)O3)cc2)CC1 (stereo partly specified)	-4.1%[60.1 µM]	x	x	x	x	x	x	x

Source: PubChem (National Center for Advancing Translational Sciences (NCATS))
